Measurements: ChEMBL document CHEMBL3988442, “University of Dundee, Small-Polar-MMV Screening Library” (2021)
Screen size: about 69,000 compounds; about 950 (1.4%) showed an effect of 50% or more. Many of the other results were omitted from the sample, so strong results are more common in it than they were.

Each molecule was assayed on Mycobacterium tuberculosis (assay: Cornell M. t heat shock assay; further: in the data most compounds retested in dose-response had high values).
Format: functional, organism-based
Parameters: dose or concentration left out as unconfirmed

| Compound | Percent Effect [%] |
| --- | --- |
| O=C1CCCN1Cc1nnc2n1CCCN(C(=O)c1ccc[nH]1)C2 | 27.49 |
| Cc1c(NCc2ccccc2C#N)cccc1S(=O)(=O)NC1CC1 | 92.24 |
| Cc1nccn1CCCn1cncc1-c1ccc2c(c1)CCCN2C.Cl | -22.83 |
| Cc1ccc(CN(CCCn2ccnc2)Cc2cnc(N(C)C)nc2)s1.O=C(O)CC(O)(CC(=O)O)C(=O)O | -30.9 |
| CN1CCN(C(=O)c2csnn2)c2ccccc21 | -18.09 |
| CC(C)N1CCc2nnc(COc3cncnc3)n2CC1.O=C(O)C(F)(F)F | -11.8 |
| CN(C)C(=O)N1CCO[C@@H]2CC(COCc3cccnc3)C[C@H]21.O=C(O)C(F)(F)F (some centres not stated) | 17.51 |
| COCc1ccc(CN2CCC(O)(Cn3ccc4ncccc43)CC2)o1.Cl | -9.994 |
| Cc1ccc(C(C)NCCc2nccn2Cc2ccccc2)o1 (configuration not stated) | -11.63 |
| CN(C)Cc1cc(C2CCN(C(=O)C3CCCNC3)CC2)nn1C.Cl (configuration not stated) | -6.1 |
| O=C(O)C(F)(F)F.c1nc2c(c(C3CC3)n1)CCN(CC1CCOC1)CC2 (configuration not stated) | 4.72 |
| Cl.Oc1cc(C2CCNCC2)nc(-c2ccsc2)n1 | -3.533 |
| CCn1nc(C)c(CNC(=O)c2nnc3ccc(OC)cc3n2)c1C | -6.041 |
| Cc1[nH]c2ccc(C#N)cc2c1CCNc1ncnc2c1CCNCC2 | 7.503 |
| O=C(O)C(F)(F)F.c1cc(-c2ccc3nc(C4CCN(CC5CC5)CC4)nn3c2)cs1 | -34.74 |
| O=C(O)C(F)(F)F.O=C(c1ccc[nH]1)N1CCn2cc(Cn3cccn3)nc2C1 | -0.1806 |
| COc1ccc2[nH]cc(C(=O)CNc3nccs3)c2c1.I | 0.8623 |
| COCCn1cncc1CN1CCCC(C)(c2ccccc2)C1 (configuration not stated) | 52.06 |
| Cc1cc(NC(=O)CN2C(=O)CC(C)(C)c3ccccc32)no1 | 6.008 |
| CC(Cn1cccn1)NCc1csc(COc2ccc(F)cc2)n1 (configuration not stated) | 104 |
| c1ccc(-c2nc(CNCCn3cccn3)cs2)nc1 | -25.33 |
| CC1CCCN(c2ncc(-c3ccccc3F)c(-c3nccn3C)n2)C1 (configuration not stated) | 84.22 |
| c1ccc(CN2C[C@H]3CC[C@@H]2CN(Cc2nnc(C4CC4)o2)C3)cc1 | -5.775 |
| Cl.O=S(=O)(c1ccc(Cl)cc1)N1CCc2nc(C3CCNCC3)ncc2C1 | 15.18 |
| COCC1CC2(CCN(c3ccc(C)nn3)CC2)CN1C(C)C.O=C(O)C(F)(F)F (configuration not stated) | -4.94 |
| CCn1cc(S(=O)(=O)N(C)Cc2c(Br)cnn2CC)c(C)n1 | -19.54 |
| FC(F)(F)c1ccc2nc([C@H]3CCN(C4CCCCC4)C3)[nH]c2c1 | 60.59 |
